Assay results as given in ChEMBL document CHEMBL3988442, “University of Dundee, Small-Polar-MMV Screening Library” (2021).
Among all 48,000 compounds or so, about 13,000 (27%) showed an effect of 50% or more. Some of the results follow.

The compounds below were run on Wolbachia pipientis (assay: Anti-Wolbachia Cell-Based Screen). Conditions: 5 µM.
Assay type: functional
Design: scale not given: in the data most compounds retested in dose-response had high values

Row | Compound | Percent Effect
1 | CCOCC(=O)N1CCC(C(O)c2ccc(F)cc2)CC1 (stereo not drawn) | -2.843%
2 | Cc1cc(C(=O)NCCc2cn3nc(C)sc3n2)c(C)o1 | -4.861%
3 | CSC(C)C(=O)N1CCN(CCO)CC1 (stereo not drawn) | -9.9%
4 | O=C(NCc1cnn2ccccc12)NC1CCCC1 | -4.156%
5 | COc1ccccc1N1CCN(Cc2nc(C)c(C)o2)CC1 | -4.949%
6 | CCc1nc(CC(=O)NC(C#N)CC)cs1 (stereo not drawn) | -7.062%
7 | CN(Cc1ccco1)C(=O)C1CSCN1C(=O)C1CCC1 (stereo not drawn) | 111.9%
8 | CCOc1ncccc1C(=O)N1CC=C(c2ccc(O)cc2)CC1 | 32.78%
9 | CC(Cn1cccn1)NCc1csc(-c2ccccc2F)n1 (stereo not drawn) | 0.9927%
10 | Cc1nnc(CNC(=O)[C@@H]2C[C@H](NC(=O)C(C)(C)C)CN2C)[nH]1 | -6.748%
11 | CCNC(=O)[C@@H]1C[C@@H](NC(=O)Cc2ccccn2)CN1CCCSC | -3.005%
12 | COCC(O)CNC(=O)c1cnc(-c2ccccc2)nc1O (stereo not drawn) | -15.86%
13 | O=C(O)C1(n2ccnc2)CCN(Cc2ccc3occc3c2)CC1 | -4.381%
14 | Nc1ncc(C(=O)N2CCC3(CCCO3)CC2)c(-c2ccccc2)n1 | -10.16%
15 | O=C(O)c1ccc(CCNC(=O)C2(c3ccccc3)CC2)cc1 | 2.318%
16 | CC(=O)Nc1nc(C(=O)NCc2ccc(N3CCCCCC3)nc2)cs1 | 26.65%
17 | CCOCC(=O)NCCc1nc(C)cc(C(F)(F)F)n1 | 110.5%
18 | Cc1cccc2[nH]c(C3CCCN(Cc4ccccc4C(=O)O)C3)nc12 (stereo not drawn) | 94.13%
19 | Cc1cc(=O)[nH]c(NC2CCN(S(=O)(=O)c3ccccc3)CC2)n1 | 124.4%
20 | CCN(CC)Cc1ccc(C(=O)N2CCN(CC(C)O)CC2)cc1 (stereo not drawn) | -1.675%
21 | CCOc1ncccc1C(=O)N1CCCC1Cn1cc(C)cn1 (stereo not drawn) | 90.55%
22 | CC(C)CCN(C)C(=O)c1cnc2c(cnn2CC(C)C)c1 | 1.745%
23 | CCCc1n[nH]c(C2CN(C(=O)c3n[nH]c4ccccc34)CCO2)n1 (stereo not drawn) | 103.5%
24 | CCn1cnnc1C1CCN(C(=O)COc2ccc(Cl)cc2)CC1 | 6.006%
25 | COCCN1CCCn2cnc(CN(C)C(C)C)c2C1.O=C(O)C(F)(F)F.O=C(O)C(F)(F)F | 1.891%

Row | Compound | Percent Effect
26 | CCOc1ccccc1-n1c(C2CCC2)n[nH]c1=O | 114.1%
27 | C=C(C)COc1cccc(CNCCc2nc(N)cc(O)n2)c1 | 6.733%
28 | CC(=O)N(CCc1nc(-c2cc(C(N)=O)oc2C)cs1)C(C)C | 1.206%
29 | CNC(=O)[C@@H]1CN(C(=O)C2CCC2)C[C@H]1c1ccnc(N2CCCC2)n1.Cl | 84.63%
30 | CCOc1ccccc1-c1noc(CN(C)Cc2cnn(C)c2)n1 | -16.57%
31 | CNC(=O)COc1c(F)cc(Br)cc1C(C)=O | 112.4%
32 | CC(=O)Nc1nc(CN2CCn3c(C)nnc3C2)cs1 | 106.6%
33 | COc1ccc(C(=O)N2C[C@@H](C(=O)O)[C@H](c3ccccc3)C2)c(O)c1 | 5.335%
34 | O=C(O)C(F)(F)F.O=C(c1ccncc1)N1C[C@@H]2CCN(c3cccnc3)C[C@@H]2C1 | -5.49%
35 | Cc1ccc(N2C[C@H](C(=O)NCC3CC3)[C@@H]3CCO[C@@H]3C2)nn1.O=C(O)C(F)(F)F | 0.6774%
36 | N#CCCSc1sc2c(O)cc(O)nc2c1C#N | 107.9%
37 | CCn1cc(N)c(-c2nnc3n2CCCC3)n1 | 106%
38 | Cc1nc(N2CCOCC2)nc2c1COCC21CCN(CC(C)C)C1 (stereo not drawn) | 0.306%
39 | CNC(=O)N1CC[C@@H]2CN(Cc3cccc(Cl)c3)S(=O)(=O)[C@@H]2CC1 | -6.007%
40 | Cc1cc(-c2cc(C3CCOC3)c(C#N)c(N)n2)ccc1Cl (stereo not drawn) | 25.02%
41 | Cc1ccc(N2CCCN(C(=O)CCC3CCCO3)CC2)nn1 (stereo not drawn) | 87.48%
42 | Cc1csc(CNC(=O)CCCc2cccs2)n1 | 21.24%
43 | CCOCCN1CCN(CCC(=O)N2CCCCC2)CC1 | -4.912%
44 | O=C1CCC2(CCCN(C(=O)c3cscn3)C2)CN1CCc1c[nH]cn1 (stereo not drawn) | -10.65%
45 | Cc1cccc(C2CCCN(C(=O)C3CCN(CC(N)=O)CC3)C2)c1 (stereo not drawn) | -11.42%
46 | O=C(NCc1nncn1C1CC1)C1(c2cccc(F)c2)CCOCC1 | 0.3927%
47 | O=C(CCNC1(c2nccs2)CCCC1)N1CCOCC1 | -14.98%
48 | Cc1csc(C2CCCCN2C(=O)CN(C)C2CC2)n1 (stereo not drawn) | 3.375%
49 | Cc1ccccc1CN(CCN(C)C)Cc1ncc[nH]1 | -7.334%
50 | Cc1cc(CNC(=O)CCCN2CCCCC2)n(C)n1 | -11.62%

Row | Compound | Percent Effect
51 | CCc1nccn1C1CCCN(C(=O)c2cnc3onc(C)c3c2)C1 (stereo not drawn) | -19.2%
52 | Cc1ccc2nc(CN(Cc3ccc(C)o3)C(C)C)cc(=O)n2c1 | -6.244%
53 | CCNC(=O)C1CCN(c2cc(-c3ccccc3)nc3cc(C)nn23)C1 (stereo not drawn) | -12.78%
54 | Cc1cc(S(=O)(=O)N2CCCc3ccc(F)cc32)sc1C(=O)O | -10.9%
55 | CC(OCC1CC1)C(=O)N1CCCN(Cc2nccn2C)CC1 (stereo not drawn) | 15.71%
56 | O=c1[nH]c(N2CCN(C3CC3)CC2)nc2c1cnn2-c1ccccc1 | 4.194%
57 | CN(C)C(=O)CN1CCC2(CCCN(Cc3cccs3)C2)C1=O.O=C(O)C(F)(F)F (stereo not drawn) | -0.327%
58 | CCS(=O)(=O)N1CCC2(CC1)CC[C@@]1(C(=O)NC)CN(C(C)=O)C[C@@H]21 | 0.6663%
59 | CN(Cc1cc2n(n1)CCN(C(=O)[C@H]1CCCO1)C2)Cc1nccs1 | 100.4%
60 | Cc1ncc(C(=O)NCCOc2ccccc2F)c(C)n1 | -10.65%
61 | CCOC(=O)c1cc2c(=O)[nH]c(=O)n(CCc3ccccc3)c2nc1C | -3.034%
62 | CCc1nc(C)ncc1C(=O)N1CCCC(n2nc(C)nc2C)C1 (stereo not drawn) | -5.056%
63 | COc1coc(C(=O)Nc2nc(-c3cccnc3)cs2)cc1=O | 125.3%
64 | COc1ccc(CN2CCC3(CCN(c4cccnc4)C3=O)C2)cc1.O=C(O)C(F)(F)F.O=C(O)C(F)(F)F (stereo not drawn) | -2.008%
65 | CCOC(=O)c1coc(N2CCN(C(=O)c3cccc(OC)c3)CC2)n1 | -22.87%
66 | Cc1c(C2=NS(=O)(=O)N(C)C(C(=O)Nc3ccc(Br)cc3)=C2)cnn1C | 158.8%
67 | NCCO[C@H]1C[C@@H](O)C12CCN(C(=O)CCOc1ccccc1)CC2 | -12.3%
68 | CC(=O)Nc1ccc(Cl)c(C(=O)N(C)C(C)c2ccncn2)c1 (stereo not drawn) | 19.4%
69 | CC1=N[C@@]2(CC[C@@H]3CN(Cc4ccccc4F)C[C@@H]32)C(=O)N1C | 100.6%
70 | Cc1nnc([C@@]23CCO[C@@H]2CCN(S(C)(=O)=O)C3)o1 | -9.969%
71 | CCOc1ccccc1C(=O)N1CCCC1c1ncc2c(n1)CCNC2.Cl (stereo not drawn) | 7.885%
72 | CC(NCCc1nccn1Cc1ccccc1)c1cccs1 (stereo not drawn) | 7.205%
73 | Nc1nc(N2CCCCCC2)ncc1C(=O)NCc1ccc(F)c(Cl)c1 | 114.6%
74 | CC(Nc1cccc(CN2CCOC2=O)c1)C(=O)N1CCNC1=O (stereo not drawn) | -9.338%
75 | CCS(=O)(=O)Nc1ccn(Cc2cccc(Cl)c2)n1 | -21.52%

Row | Compound | Percent Effect
76 | CN1CCCN(C[C@@H]2CN(C(=O)CCc3cn[nH]c3)C[C@@H]2CO)CC1 | 1.74%
77 | CC(=O)NC1(C(=O)N(C)Cc2c(C)noc2C)CCCCC1 | -7.535%
78 | Cc1cn(-c2ccccc2)nc1NS(=O)(=O)c1cccc(C(=O)O)c1 | 12.37%
79 | O=C1NCCN1C1CCN(Cc2coc(-c3ccc(F)cc3)n2)CC1 | 91.35%
80 | CC1c2ncc(Cn3cccn3)n2CCN1c1ncccn1.O=C(O)C(F)(F)F (stereo not drawn) | 86.74%
81 | Cc1cnn(CC2CCCN2Cc2cc(=O)n3cc(C)ccc3n2)c1 (stereo not drawn) | 11.19%
82 | CCN(C)C[C@@H]1CN(C(=O)c2cc(-c3ccc(F)cc3)n[nH]2)C[C@@H]1CO | 95.72%
83 | Cc1cc(F)c(S(=O)(=O)NCC(C)(C)N)cc1F.Cl | 99.53%
84 | CC1CCN(CCCNC(=O)C2CCCCC2)CC1 | 13.42%
85 | Cc1ccc(C(=O)N2CCC3(CC2)CC(NC(=O)C(C)C)CO3)cc1 (stereo not drawn) | -11.34%
86 | CC(C)c1noc(C(C)N2CCC(c3nc4ccccc4o3)CC2)n1 (stereo not drawn) | 1.795%
87 | Cc1cccc(C(=O)N2C[C@@H]3COC[C@@H](CC(=O)N4CCCC4)[C@@H]3C2)n1.O=C(O)C(F)(F)F | 117.6%
88 | CN1CCN(C(=O)[C@H]2CC[C@@H]3[C@@H](CCN3Cc3ccsc3)O2)CC1.O=C(O)C(F)(F)F.O=C(O)C(F)(F)F | -13.28%
89 | CN(CC1CCCO1)c1nc(-c2cccnc2)nc2c1CCNCC2 (stereo not drawn) | -5.842%
90 | C[C@@H](N)C(=O)N1CCC(c2[nH]ncc2-c2ccccc2)CC1 | 132.4%
91 | N#CC1COCCN1C(=O)c1ccc2cc[nH]c2c1 (stereo not drawn) | 87.5%
92 | CN(C)CC1(O)CCN(C(=O)c2cnc(CN3CCCC3)s2)C1 (stereo not drawn) | -12.27%
93 | CC(C)C(=O)NCc1cccc(N2CCCCC2=O)c1 | -5.894%
94 | Cc1cccc(CNCCOc2ccc(S(C)(=O)=O)cc2)c1 | 16.11%
95 | COc1ncccc1CN1C[C@H]2CCN(c3ccc(C)nn3)C[C@H]2C1.O=C(O)C(F)(F)F | 107.5%
96 | Cc1cccc(C)c1C(=O)N1C[C@@H](CN2CCOCC2)[C@@H](CO)C1 | -12.05%
97 | Cc1cc(CN(C)C(=O)c2cc3c([nH]c2=O)CCCC3=O)no1 | -8.225%
98 | CNC(=O)c1n[nH]c2c1C(c1cccc3nsnc13)CC(=O)N2 (stereo not drawn) | 1.687%
